Experimental data as given in PubChem BioAssay (NCATS).
Values joined by “and” are separate entries in the source; they are usually repeats but may differ in a detail not shown here. Identical values can stand only once. Inconclusive results are not listed. A call without a number means that no potency is given here. Some compounds were tested as several samples or in several runs, with calls that do not always agree. Active and inactive are the calls of the source. Unless noted, calls come from the whole dose curve; as a rule, active = well fitted curve in the direction sought with a large enough effect; inconclusive = small, poorly fitted or top-dose-only effect, or another doubt; inactive = no such curve, though single readings can be large; an effect the other way counts as inactive or inconclusive.

What was measured:
[1] = MultiTox-Fluor Cytotoxicity Assay - LYMP1-003 - Live Cells (AID 962);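 note: cells exposed to compound for 16 hours at 37 °C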; note: potency is the fitted concentration of half-maximal effect
Procedure, shortened: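 Acute cytotoxicity is scored as a drop in live-cell protease activity in human lymphoblastoid LYMP1-003 cells after 16 hr compound exposure at 37 C. AC50 values come from Hill-equation modelling of concentration-response data.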

[2] = qHTS assay for small molecule disruptors of the mitochondrial membrane potential - 1 hr assay (AID 651754; calls by dose curve; note: nearly all actives have a fitted effect of over 35% in size)
Procedure, shortened: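 Loss of mitochondrial potential shifts the cationic dye from red mitochondrial aggregates to green cytoplasmic monomers. Cells (HepG2) are treated with compound for 1 hr before a 30 min dye incubation at 37C.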

[3] = qHTS assay to identify small molecules that stimulate interleukin-8 (IL-8) secretion (AID 651758; active = well fitted activation curve with a large enough effect in the signal ratio; the % refers to the signal ratio; note: potency is the fitted concentration of half-maximal effect)
Procedure, shortened: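 Quantitative HTS in THP-1 monocytic cells at 2000 cells per well, with 16 hrs compound incubation at 37 C. IL-8 in the medium was then quantified by HTRF immunoassay, read after 1-3 hrs at room temperature.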

[4] = qHTS assay for small molecule antagonists of the retinoid-related orphan receptor gamma (ROR-gamma) signaling pathway - cell viability counter screen (AID 720652; active = well fitted curve in the direction sought with a large enough effect in the repeat runs; an effect the other way counts as inactive or inconclusive;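 note: CHO reporter cells with doxycycline-induced ROR-gamma expression; series mostly up to about 92 µM; compound exposure lasted 16 hr before ATP read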)
Procedure, shortened: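 Steps: seed CHO cells bearing TET-inducible ROR and ROR response element-luciferase; rest 5 hr at 37 C; add compound, then doxycycline; incubate 16 hr; add CellTiter-Glo and read luminescence as ATP-based viability.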

[5] = Cell Viability - LYMP2-004 (AID 966);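 note: cells exposed to compound for 24 h; nearly all actives have a fitted effect of over 65% in size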; note: potency is the fitted concentration of half-maximal effect
Procedure, shortened: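 qHTS cytotoxicity: human lymphoblastoid line, 24 hr compound treatment, 37 C, complete medium. Viability read as cellular ATP via luciferase luminescence; tetraoctylammonium bromide served as positive control.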

[6] = Cell Viability - LYMP2-015 (AID 971);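 note: cells exposed to compound for 24 h; nearly all actives have a fitted effect of over 55% in size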; note: potency is the fitted concentration of half-maximal effect
Procedure, shortened: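 Cells are seeded at 2500 per well and incubated 5 hr at 37 C. Compounds are added across a concentration series for 24 hr at 37 C. CellTiter-Glo is added, and luminescence is read after 30 min at room temperature.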

[7] = Cell Viability - LYMP2-010 (AID 981);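 note: cells exposed to compound for 24 hours at 37 °C; nearly all actives have a fitted effect of over 55% in size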; note: potency is the fitted concentration of half-maximal effect
Procedure, shortened: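 Steps: seed 2500 LYMP2-010 cells per well; incubate 5 hr at 37 C; add compound; incubate 24 hr at 37 C; add CellTiter-Glo, wait 30 min at room temperature; read luminescence. Concentration-response fitted to Hill equation for AC50.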

[8] = target: Vitamin D3 receptor (Homo sapiens) (UniProt P11473); test: qHTS assay for small molecule antagonists of vitamin D receptor signaling (AID 588541; calls by dose curve;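 note: receptor activated by calcitriol during compound treatment; series mostly up to about 77 µM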)
Procedure, shortened: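 VDR-UAS-bla HEK293T cells (2000/well, 2% charcoal-stripped FBS) were treated with titrated compounds plus 1-alpha,25-dihydroxyvitamin D3 (50 nM or 3 nM final) for 16 h at 37 C. CCF4 beta-lactamase fluorescence was read; Hill fits gave IC50.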

[9] = target: Retinoic acid receptor RXR-alpha (Homo sapiens) (UniProt P19793); test: qHTS assay for small molecule antagonists of retinoid X receptor alpha signaling (AID 588546; active = well fitted inhibition curve with a large enough effect in the signal ratio, with a control signal flat, not every such curve was filed as active; the % refers to the signal ratio;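 note: cells stimulated with 9-cis-retinoic acid as agonist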); conditions: HEK293T RXRa-UAS-bla, beta-lactamase ratio, antagonist mode
Procedure, shortened: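 Beta-lactamase reporter inhibition, read as CCF4 fluorescence ratio (ex 405, em 460/530 nm) after 2 h at RT. HEK293T UAS-bla cells, 2500/well, were stimulated with 9-cis-RA at 500 or 100 nM final alongside test compound for 18 h at 37 C.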

[10] = qHTS assay for small molecule activators of the human pregnane X receptor (PXR) signaling pathway (AID 720659; call rule not given here)
[11] = Cell Viability - SK-N-SH (AID 435; calls by dose curve;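 note: potency is the fitted concentration of half-maximal effect; compound exposure lasted 40 h at 37 °C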); conditions: SK-N-SH neuroblastoma cell viability qHTS
Procedure, shortened: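 Luminescent ATP signal served as the viability read-out after 40 hours of compound treatment of human neuroblastoma SK-N-SH cells. Concentration-response data, scaled between DMSO and 100 uM tamoxifen, gave AC50 values by standard Hill modeling.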

[12] = Cellular Toxicity (caspase-3) Mesangial (AID 660);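 note: combined caspase 3 and 7 activity read by Caspase-Glo luminescence; cells exposed to compound for 16 h before the caspase read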
Procedure, shortened: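 Seed cells derived from normal human renal glomeruli, incubate 5 h, add compounds across concentrations and incubate 16 h at 37 °C. Caspase 3/7 activation is then quantified by luciferase light, with AC50 derived by Hill modeling.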

[13] = target: Peroxisome proliferator-activated receptor gamma (Homo sapiens) (UniProt P37231); test: qHTS assay for small molecule antagonists of peroxisome proliferator-activated receptor gamma signaling (AID 588537; active = well fitted inhibition curve with a large enough effect in the signal ratio, with a control signal flat, not every such curve was filed as active; the % refers to the signal ratio; note: potency is the fitted concentration of half-maximal effect)
Procedure, shortened: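 Compounds are tested as concentration series for inhibition of rosiglitazone-driven (50 nM) reporter expression in GeneBLAzer PPAR-gamma-UAS-bla HEK293 cells. After 16 h at 37 C, CCF4 substrate is added for 2 h at room temperature and blue/green fluorescence is measured.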

[14] = Cell Viability - BJ (AID 421; calls by dose curve;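 note: potency is the fitted concentration of half-maximal effect; cells exposed to compound for 40 hours at 37 °C before readout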); conditions: BJ fibroblast viability, qHTS
Procedure, shortened: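 Quantitative HTS: ATP depletion in BJ cells after 40 hr compound exposure in complete culture medium, detected with CellTiter-Glo; AC50 from standard Hill fits.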

[15] = qHTS Assay for Identification of Small Molecule Agonists for Thrombopoietin (TPO) Signaling Pathway (AID 917)
Procedure, shortened: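 Cell-based luciferase reporter screen. Mouse Ba/F3 line stably expressing human TPO receptor; IL-3 removed overnight before plating. Co-treatment with compound and EC50 TPO (26 pM), 24 hrs at 37 C, then luminescence.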

[16] = target: Pyruvate kinase (Leishmania mexicana) (UniProt Q27686); test: qHTS Validation Assay for Inhibitors of Leishmania Mexicana Pyruvate Kinase (AID 945)
Procedure, shortened: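 Compounds are tested as eight-point concentration series. Reactions contain 0.2 nM LmPYK E451W, 0.5 mM PEP, 0.1 mM ADP, 7 mM MgCl2 and 50 mM KCl at pH 7.2, run 1 h at room temperature, then read by PKLight luminescence.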

[17] = target: Pyruvate kinase PKM (Homo sapiens) (UniProt P14618); test: qHTS Assay for Activators of Human Muscle Pyruvate Kinase (AID 954; active = well fitted curve in the direction sought with a large enough effect, not every such curve was filed as active)
Procedure, shortened: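 Screening used highly purified human pyruvate kinase M2 under submaximal activity, with PEP at its Km and ADP below Km. After an hour at room temperature, ATP was read by luciferase luminescence.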

[18] = target: Alpha-galactosidase (Coffea arabica) (UniProt Q42656); test: Counterscreen for Glucocerebrosidase Inhibitors: qHTS Assay for Coffee Bean alpha-Galactosidase at pH 4.5 (AID 957); note: series mostly up to about 77 µM
Procedure, shortened: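 Enzyme is added first (2 nM final), then compounds titrated from 0.7 nM to 77 uM, then 80 uM 4-methylumbelliferyl alpha-D-galactopyranoside; after 20 min at room temperature a pH 10 NaOH/glycine stop precedes fluorescence reading at 365/440 nm.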

[19] = target: Alpha-galactosidase A (Homo sapiens) (UniProt P06280); test: Counterscreen for Glucocerebrosidase Inhibitors: qHTS Assay for Human alpha-Galactosidase at pH 4.5 (AID 992)
Procedure, shortened: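 Each compound is preincubated briefly with 2 nM enzyme before substrate addition (80 uM); plates then sit 20 min at ambient temperature, are quenched with 1M NaOH/1M glycine, and read fluorometrically.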

[20] = target: alpha-glucosidase (Oryza sativa, rice) (UniProt Q653V4); test: Counterscreen for Glucocerebrosidase Inhibitors: qHTS Assay for Rice alpha-Glucosidase at pH 5.0 (AID 997)
Procedure, shortened: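 Endpoint fluorogenic assay at pH 5.0: compounds (0.7 nM to 77 uM) titrated against 4 nM rice enzyme and 400 uM 4-MU-alpha-glucoside for 20 min at room temperature; NaOH/glycine stop, read ex 365/em 440 nm, Hill-fitted AC50.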

Sequence of Pyruvate kinase PKM (Homo sapiens) (P14618 whole entry, looked up): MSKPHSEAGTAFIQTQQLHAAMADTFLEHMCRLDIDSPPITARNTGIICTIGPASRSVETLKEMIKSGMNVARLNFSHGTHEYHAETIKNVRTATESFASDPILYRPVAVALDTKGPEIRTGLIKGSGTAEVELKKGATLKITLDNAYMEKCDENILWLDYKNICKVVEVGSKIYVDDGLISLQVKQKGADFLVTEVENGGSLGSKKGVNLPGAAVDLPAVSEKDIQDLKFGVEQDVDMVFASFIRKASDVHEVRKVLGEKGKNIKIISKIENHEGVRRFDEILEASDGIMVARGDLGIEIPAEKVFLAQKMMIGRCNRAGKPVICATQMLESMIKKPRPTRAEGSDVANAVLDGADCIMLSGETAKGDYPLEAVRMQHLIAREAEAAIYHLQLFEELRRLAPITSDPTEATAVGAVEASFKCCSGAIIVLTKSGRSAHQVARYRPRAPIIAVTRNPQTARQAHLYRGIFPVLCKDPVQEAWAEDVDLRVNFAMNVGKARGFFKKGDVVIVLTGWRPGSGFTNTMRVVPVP
Sequence of Vitamin D3 receptor (Homo sapiens) (P11473 whole entry, looked up): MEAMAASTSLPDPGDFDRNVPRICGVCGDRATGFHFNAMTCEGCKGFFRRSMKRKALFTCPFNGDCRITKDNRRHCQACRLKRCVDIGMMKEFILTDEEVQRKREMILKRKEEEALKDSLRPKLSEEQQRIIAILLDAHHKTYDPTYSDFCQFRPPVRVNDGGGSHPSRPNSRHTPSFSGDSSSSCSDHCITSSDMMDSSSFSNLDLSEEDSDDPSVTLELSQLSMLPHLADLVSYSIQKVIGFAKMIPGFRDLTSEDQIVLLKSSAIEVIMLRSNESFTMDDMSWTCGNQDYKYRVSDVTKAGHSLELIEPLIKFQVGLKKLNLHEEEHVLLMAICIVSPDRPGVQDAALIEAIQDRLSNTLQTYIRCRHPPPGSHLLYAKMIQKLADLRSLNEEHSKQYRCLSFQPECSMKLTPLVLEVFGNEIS
Sequence of Retinoic acid receptor RXR-alpha (Homo sapiens) (P19793 whole entry, looked up): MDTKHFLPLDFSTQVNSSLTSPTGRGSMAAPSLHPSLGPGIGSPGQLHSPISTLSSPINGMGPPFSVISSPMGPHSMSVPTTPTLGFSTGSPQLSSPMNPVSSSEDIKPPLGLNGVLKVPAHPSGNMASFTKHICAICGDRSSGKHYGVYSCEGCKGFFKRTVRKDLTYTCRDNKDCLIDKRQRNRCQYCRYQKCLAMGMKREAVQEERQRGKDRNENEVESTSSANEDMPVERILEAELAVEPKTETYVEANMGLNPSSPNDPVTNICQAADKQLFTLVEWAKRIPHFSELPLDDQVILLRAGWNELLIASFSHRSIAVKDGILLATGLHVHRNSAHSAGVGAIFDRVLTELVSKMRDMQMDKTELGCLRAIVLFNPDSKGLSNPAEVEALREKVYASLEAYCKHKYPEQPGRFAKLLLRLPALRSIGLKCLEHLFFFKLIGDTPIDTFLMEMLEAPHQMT
Sequence of Alpha-galactosidase A (Homo sapiens) (P06280 whole entry, looked up): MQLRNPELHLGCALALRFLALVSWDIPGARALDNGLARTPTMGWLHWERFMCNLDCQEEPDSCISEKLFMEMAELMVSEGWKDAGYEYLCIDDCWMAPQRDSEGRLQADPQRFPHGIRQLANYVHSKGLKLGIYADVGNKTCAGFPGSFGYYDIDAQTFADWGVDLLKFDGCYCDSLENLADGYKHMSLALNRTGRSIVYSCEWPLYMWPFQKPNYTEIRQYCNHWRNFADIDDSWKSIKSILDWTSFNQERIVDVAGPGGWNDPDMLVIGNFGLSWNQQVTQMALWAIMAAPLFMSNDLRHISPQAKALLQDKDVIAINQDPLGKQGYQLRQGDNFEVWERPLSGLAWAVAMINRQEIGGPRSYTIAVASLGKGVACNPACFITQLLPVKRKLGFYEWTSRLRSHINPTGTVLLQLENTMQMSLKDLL
Sequence of Peroxisome proliferator-activated receptor gamma (Homo sapiens) (P37231 whole entry, looked up): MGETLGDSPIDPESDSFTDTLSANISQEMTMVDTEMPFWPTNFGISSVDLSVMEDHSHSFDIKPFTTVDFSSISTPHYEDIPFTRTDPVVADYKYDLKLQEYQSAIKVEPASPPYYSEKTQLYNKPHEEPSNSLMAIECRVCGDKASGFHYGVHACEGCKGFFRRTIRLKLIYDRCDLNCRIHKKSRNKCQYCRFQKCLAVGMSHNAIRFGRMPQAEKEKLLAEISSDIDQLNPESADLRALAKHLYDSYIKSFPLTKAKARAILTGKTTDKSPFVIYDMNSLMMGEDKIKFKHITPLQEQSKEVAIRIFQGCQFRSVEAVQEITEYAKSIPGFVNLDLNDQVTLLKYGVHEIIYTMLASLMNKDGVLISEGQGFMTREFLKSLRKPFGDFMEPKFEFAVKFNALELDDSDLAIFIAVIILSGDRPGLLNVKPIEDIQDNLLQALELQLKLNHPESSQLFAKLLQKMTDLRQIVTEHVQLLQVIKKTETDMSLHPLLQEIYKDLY
Sequence of Alpha-galactosidase (Coffea arabica) (Q42656 whole entry, looked up): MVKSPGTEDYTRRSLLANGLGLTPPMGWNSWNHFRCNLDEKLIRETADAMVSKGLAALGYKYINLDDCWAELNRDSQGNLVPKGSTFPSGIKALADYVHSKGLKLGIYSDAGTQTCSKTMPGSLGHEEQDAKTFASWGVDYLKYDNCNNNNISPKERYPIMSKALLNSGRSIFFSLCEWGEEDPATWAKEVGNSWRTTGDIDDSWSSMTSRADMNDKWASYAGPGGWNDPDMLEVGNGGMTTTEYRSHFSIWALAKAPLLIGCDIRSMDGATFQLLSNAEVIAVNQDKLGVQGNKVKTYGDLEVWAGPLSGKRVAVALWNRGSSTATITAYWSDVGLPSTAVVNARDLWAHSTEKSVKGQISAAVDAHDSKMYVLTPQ
Sequence of Pyruvate kinase (Leishmania mexicana) (Q27686 2-499 E452W): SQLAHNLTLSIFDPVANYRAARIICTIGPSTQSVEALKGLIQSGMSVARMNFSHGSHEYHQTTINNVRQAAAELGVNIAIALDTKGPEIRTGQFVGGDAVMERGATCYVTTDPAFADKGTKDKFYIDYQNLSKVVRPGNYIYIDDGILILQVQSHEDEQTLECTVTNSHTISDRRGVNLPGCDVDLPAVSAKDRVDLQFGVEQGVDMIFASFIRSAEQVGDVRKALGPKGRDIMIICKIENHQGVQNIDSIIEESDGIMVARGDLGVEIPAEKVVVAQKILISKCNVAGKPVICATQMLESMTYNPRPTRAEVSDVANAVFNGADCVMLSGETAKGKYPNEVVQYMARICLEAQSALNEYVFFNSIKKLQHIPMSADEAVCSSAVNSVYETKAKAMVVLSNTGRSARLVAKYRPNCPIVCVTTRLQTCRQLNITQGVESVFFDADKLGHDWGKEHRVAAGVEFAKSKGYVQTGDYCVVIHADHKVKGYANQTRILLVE

CCOCN(C(=O)CCl)c1c(C)cccc1CC
Potency [1]: inactive
Potency [2]: inactive
Potency [3]: inactive
Potency [4]: inactive

C=CCc1ccc2c(c1)OCO2
Potency [5]: inactive
Potency [6]: inactive
Potency [7]: inactive
outcome [8]: inactive
max response [9]: 33.4% (inactive)
Potency [3]: inactive
outcome [10]: inactive

CCc1cccc(CC)c1N(COC)C(=O)CCl
Potency [11]: > 92 µM (inactive)
outcome [12]: inactive
Potency [6]: 50.1 µM (active)
max response [9]: -7.04% (inactive)
Potency [2]: inactive

ClC(Cl)=C(c1ccc(Cl)cc1)c1ccc(Cl)cc1
Potency [11]: > 92 µM (inactive)
outcome [12]: inactive
Potency [1]: inactive
Potency [5]: inactive
Potency [13]: inactive
max response [9]: -7.07% (inactive) and 0.666% (inactive)
Potency [3]: inactive

C/C=C/c1ccc2c(c1)OCO2
Potency [14]: > 92 µM (inactive)
Potency [11]: > 92 µM (inactive)
Potency [1]: inactive
Potency [5]: inactive
Potency [6]: inactive
Potency [7]: inactive
outcome [10]: inactive

ClC1=C(Cl)C2(Cl)C3C4C=CC(C4)C3C1(Cl)C2(Cl)Cl (stereo unspecified)
outcome [12]: inactive
Potency [13]: inactive
max response [9]: -13.5% (inactive)
Potency [2]: inactive
Potency [3]: 42.2 µM (active)

CNC(=O)O/N=C/C(C)(C)SC
Potency [11]: > 92 µM (inactive)
Potency [1]: inactive
Potency [5]: inactive
Potency [6]: inactive
Potency [13]: inactive and 39.8 µM (active)
max response [9]: -10.4% (inactive) and 16.3% (inactive) and -14.6% (inactive)
Potency [2]: inactive
Potency [3]: inactive
Potency [4]: inactive

O=C(O)COc1ccc(Cl)cc1Cl
Potency [14]: > 92 µM (inactive)
Potency [11]: > 92 µM (inactive)
outcome [12]: inactive
Potency [1]: inactive
Potency [5]: inactive
Potency [7]: inactive
outcome [8]: inactive
Potency [2]: inactive
outcome [10]: inactive

CCNc1nc(Cl)nc(NC(C)C)n1
Potency [14]: > 92 µM (inactive)
Potency [11]: > 92 µM (inactive)
outcome [12]: inactive
Potency [1]: inactive
Potency [5]: inactive
Potency [7]: inactive
Potency [13]: inactive
outcome [8]: inactive
max response [9]: -16% (inactive) and 6.8% (inactive)
Potency [3]: inactive
Potency [4]: inactive

ClC1=C(Cl)C2(Cl)C3C(Cl)C=CC3C1(Cl)C2(Cl)Cl (stereo unspecified)
Potency [13]: inactive
Potency [2]: inactive
Potency [3]: 26.6 µM (active)
outcome [10]: inactive

COP(=S)(OC)Oc1ccc([N+](=O)[O-])cc1
Potency [14]: > 92 µM (inactive)
Potency [11]: > 92 µM (inactive)
outcome [12]: inactive
Potency [1]: inactive
Potency [6]: inactive
Potency [13]: inactive
outcome [8]: inactive
Potency [2]: inactive
outcome [10]: inactive

C=CCc1ccc(OC)cc1
Potency [14]: > 92 µM (inactive)
Potency [11]: > 92 µM (inactive)
Potency [7]: inactive
Potency [13]: inactive
Potency [4]: inactive
outcome [10]: inactive

O=S1OCC2C(CO1)C1(Cl)C(Cl)=C(Cl)C2(Cl)C1(Cl)Cl (stereo unspecified)
Potency [14]: > 92 µM (inactive)
outcome [12]: inactive
Potency [6]: inactive
outcome [8]: inactive
max response [9]: -29.4% (inactive)
Potency [3]: 66.8 µM (active)

COC(=O)NC(=S)Nc1ccccc1NC(=S)NC(=O)OC
Potency [14]: > 92 µM (inactive)
outcome [12]: inactive
Potency [1]: inactive
Potency [7]: inactive
Potency [13]: inactive
outcome [8]: inactive
Potency [2]: inactive
Potency [4]: inactive

c1ccc(N=Nc2ccccc2)cc1
Potency [14]: > 92 µM (inactive)
Potency [5]: inactive
Potency [13]: inactive
max response [9]: -1.15% (inactive) and 2.93% (inactive)
Potency [2]: inactive
Potency [4]: inactive
outcome [10]: inactive

ClC1=C(Cl)C2(Cl)C3C4CC(C5OC45)C3C1(Cl)C2(Cl)Cl (stereo unspecified)
Potency [1]: 12.6 µM (active)
Potency [5]: 20 µM (active)
Potency [6]: 39.8 µM (active)
Potency [7]: 50.1 µM (active)
outcome [8]: inactive

NC[C@H](O)c1ccc(O)cc1
outcome [15]: inactive
Potency [16]: inactive
outcome [17]: inactive
outcome [18]: inactive
outcome [19]: inactive
outcome [20]: inactive

CC[C@@]1(c2ccc(N)cc2)CCC(=O)NC1=O
outcome [15]: inactive
Potency [16]: inactive
outcome [17]: inactive
outcome [18]: inactive
outcome [19]: inactive
outcome [20]: inactive

C[N+]1(C)[C@@H]2CC[C@H]1CC(OC(=O)[C@@H](CO)c1ccccc1)C2 (stereo partly specified)
outcome [15]: inactive
Potency [16]: inactive
outcome [17]: inactive
outcome [18]: inactive
outcome [19]: inactive
outcome [20]: inactive

C[C@]12CC[C@H](O)C[C@@H]1CC[C@H]1[C@H]2CC[C@]2(C)C(=O)CC[C@@H]12
outcome [15]: inactive
Potency [16]: inactive
outcome [17]: inactive
outcome [18]: inactive
outcome [19]: inactive
outcome [20]: inactive

C[C@H](NC(C)(C)C)C(=O)c1cccc(Cl)c1
outcome [15]: inactive
Potency [16]: inactive
outcome [17]: inactive
outcome [18]: inactive
outcome [19]: inactive
outcome [20]: inactive

COc1ccc(OC)c([C@H](O)[C@H](C)N)c1
outcome [15]: inactive
Potency [16]: inactive
outcome [17]: inactive
outcome [18]: inactive
outcome [19]: inactive
outcome [20]: inactive

COc1ccc2c(c1OC)C(=O)O[C@H]2[C@H]1c2cc3c(cc2CCN1C)OCO3
Potency [16]: inactive
outcome [18]: inactive
outcome [19]: inactive
outcome [20]: inactive

C#CCN(C)[C@@H](C)Cc1ccccc1
outcome [15]: inactive
Potency [16]: inactive
outcome [17]: inactive
outcome [18]: inactive
outcome [19]: inactive
outcome [20]: inactive

CS(=N)(=O)CC[C@@H](N)C(=O)O (stereo partly specified)
outcome [15]: inactive
Potency [16]: inactive
outcome [17]: inactive
outcome [18]: inactive
outcome [19]: inactive
outcome [20]: inactive

CN1CC[C@]2(C)c3cc(O)ccc3N(C)[C@@H]12
Potency [16]: inactive
outcome [17]: inactive
outcome [18]: inactive
outcome [19]: inactive
outcome [20]: inactive
